Legend:
Experiment in all cases: PBM; 200 nM protein, PBS
Conditions in all cases: dsDNA, one strand shown
HESX1 [1] = molecular target: HESX1 (Homo sapiens, UniProt Q9UBX0 95-180, R165K)
SHOX [2] = molecular target: SHOX (Homo sapiens, UniProt O15266 103-189)
ALX4 [3] = molecular target: ALX4 (Homo sapiens, UniProt Q9H161 200-286)
PRRX1 [4] = molecular target: PRRX1 (Homo sapiens, UniProt P54821 80-166, F113S)
ALX4 [5] = molecular target: ALX4 (Homo sapiens, UniProt Q9H161 200-286, Q225E)
HESX1 [6] = molecular target: HESX1 (Homo sapiens, UniProt Q9UBX0 95-180)
MSX2 [7] = molecular target: MSX2 (Homo sapiens, UniProt P35548 130-214, R199I)
ALX1 [8] = molecular target: ALX1 (Homo sapiens, UniProt Q15699 118-204, L144V)
SHOX [9] = molecular target: SHOX (Homo sapiens, UniProt O15266 103-189, R173C)
ALX1 [10] = molecular target: ALX1 (Homo sapiens, UniProt Q15699 118-204, L144R)
PROP1 [11] = molecular target: PROP1 (Homo sapiens, UniProt O75360 56-141)
HESX1 [12] = molecular target: HESX1 (Homo sapiens, UniProt Q9UBX0 95-180, R109Q)
PROP1 [13] = molecular target: PROP1 (Homo sapiens, UniProt O75360 56-141, R99H)
ALX3 = ALX3 (Homo sapiens, UniProt O95076 139-225, L168Q)
HESX1 [14] = molecular target: HESX1 (Homo sapiens, UniProt Q9UBX0 95-180, P111T)
PROP1 [15] = molecular target: PROP1 (Homo sapiens, UniProt O75360 56-141, F88S)
MSX2 [16] = molecular target: MSX2 (Homo sapiens, UniProt P35548 130-214, F161Y)
HESX1 [17] = molecular target: HESX1 (Homo sapiens, UniProt Q9UBX0 95-180, F115L)
ALX1 [18] = molecular target: ALX1 (Homo sapiens, UniProt Q15699 118-204)
PRRX1 [19] = molecular target: PRRX1 (Homo sapiens, UniProt P54821 80-166)
Sequence of PRRX1 (Homo sapiens, UniProt P54821 80-166) (P54821 80-166): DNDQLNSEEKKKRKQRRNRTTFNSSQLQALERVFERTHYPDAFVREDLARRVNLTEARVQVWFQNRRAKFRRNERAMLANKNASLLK

Sequence of SHOX (Homo sapiens, UniProt O15266 103-189, R173C) (O15266 103-189 R173C): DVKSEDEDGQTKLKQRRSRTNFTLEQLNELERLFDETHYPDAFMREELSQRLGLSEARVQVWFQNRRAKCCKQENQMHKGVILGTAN
Sequence of PROP1 (Homo sapiens, UniProt O75360 56-141, R99H) (O75360 56-141 R99H): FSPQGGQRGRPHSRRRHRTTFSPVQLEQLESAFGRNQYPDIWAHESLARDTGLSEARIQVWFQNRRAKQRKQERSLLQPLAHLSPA
Sequence of PRRX1 (Homo sapiens, UniProt P54821 80-166, F113S) (P54821 80-166 F113S): as the sequence (P54821 80-166) above, with F34S counted along it
Sequence of SHOX (Homo sapiens, UniProt O15266 103-189) (O15266 103-189): as the sequence (O15266 103-189 R173C) above, with C71R counted along it
Sequence of HESX1 (Homo sapiens, UniProt Q9UBX0 95-180, R165K) (Q9UBX0 95-180 R165K): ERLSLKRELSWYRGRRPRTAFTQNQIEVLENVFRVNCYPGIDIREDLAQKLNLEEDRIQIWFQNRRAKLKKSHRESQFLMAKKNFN
Sequence of HESX1 (Homo sapiens, UniProt Q9UBX0 95-180, R109Q) (Q9UBX0 95-180 R109Q): as the sequence (Q9UBX0 95-180 R165K) above, with R15Q, K71R counted along it
Sequence of PROP1 (Homo sapiens, UniProt O75360 56-141) (O75360 56-141): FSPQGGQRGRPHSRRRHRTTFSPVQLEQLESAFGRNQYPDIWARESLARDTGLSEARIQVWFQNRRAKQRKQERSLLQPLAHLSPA
Sequence of HESX1 (Homo sapiens, UniProt Q9UBX0 95-180, F115L) (Q9UBX0 95-180 F115L): as the sequence (Q9UBX0 95-180 R165K) above, with F21L, K71R counted along it
Sequence of HESX1 (Homo sapiens, UniProt Q9UBX0 95-180, P111T) (Q9UBX0 95-180 P111T): as the sequence (Q9UBX0 95-180 R165K) above, with P17T, K71R counted along it
Sequence of HESX1 (Homo sapiens, UniProt Q9UBX0 95-180) (Q9UBX0 95-180): as the sequence (Q9UBX0 95-180 R165K) above, with K71R counted along it
Sequence of MSX2 (Homo sapiens, UniProt P35548 130-214, F161Y) (P35548 130-214 F161Y): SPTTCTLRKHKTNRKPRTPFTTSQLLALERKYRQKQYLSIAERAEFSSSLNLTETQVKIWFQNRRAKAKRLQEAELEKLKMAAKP
Sequence of ALX3 (O95076 139-225 L168Q): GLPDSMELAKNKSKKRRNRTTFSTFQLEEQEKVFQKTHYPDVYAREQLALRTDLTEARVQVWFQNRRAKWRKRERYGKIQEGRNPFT
Sequence of MSX2 (Homo sapiens, UniProt P35548 130-214, R199I) (P35548 130-214 R199I): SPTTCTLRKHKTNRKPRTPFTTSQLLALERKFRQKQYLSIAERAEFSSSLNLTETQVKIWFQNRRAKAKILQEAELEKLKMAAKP
Sequence of ALX4 (Homo sapiens, UniProt Q9H161 200-286, Q225E) (Q9H161 200-286 Q225E): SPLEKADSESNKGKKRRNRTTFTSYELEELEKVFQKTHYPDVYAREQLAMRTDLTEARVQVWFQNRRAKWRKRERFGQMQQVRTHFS
Sequence of PROP1 (Homo sapiens, UniProt O75360 56-141, F88S) (O75360 56-141 F88S): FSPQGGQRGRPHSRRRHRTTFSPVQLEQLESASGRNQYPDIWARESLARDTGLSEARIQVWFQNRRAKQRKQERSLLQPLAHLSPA
Sequence of ALX4 (Homo sapiens, UniProt Q9H161 200-286) (Q9H161 200-286): as the sequence (Q9H161 200-286 Q225E) above, with E26Q counted along it
Sequence of ALX1 (Homo sapiens, UniProt Q15699 118-204, L144V) (Q15699 118-204 L144V): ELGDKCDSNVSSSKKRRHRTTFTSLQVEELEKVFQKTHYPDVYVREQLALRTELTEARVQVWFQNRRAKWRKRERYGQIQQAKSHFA
Sequence of ALX1 (Homo sapiens, UniProt Q15699 118-204, L144R) (Q15699 118-204 L144R): as the sequence (Q15699 118-204 L144V) above, with V27R counted along it
Sequence of ALX1 (Homo sapiens, UniProt Q15699 118-204) (Q15699 118-204): as the sequence (Q15699 118-204 L144V) above, with V27L counted along it

Sequence	binding signal (HESX1 [1])	binding signal (SHOX [2])	binding signal (ALX4 [3])	binding signal (PRRX1 [4])	binding signal (ALX4 [5])	binding signal (HESX1 [6])	binding signal (MSX2 [7])	binding signal (ALX1 [8])	binding signal (SHOX [9])	binding signal (ALX1 [10])	binding signal (PROP1 [11])	binding signal (HESX1 [12])	binding signal (PROP1 [13])	binding signal (ALX3)	binding signal (HESX1 [14])	binding signal (PROP1 [15])	binding signal (MSX2 [16])	binding signal (HESX1 [17])	binding signal (ALX1 [18])	binding signal (PRRX1 [19])
AATTAAGC	11.5 upbm affinity estimate (log intensity, higher = more binding, comparable within an allelic series)	11.9 upbm affinity estimate (log intensity, higher = more binding, comparable within an allelic series)	13.7 upbm affinity estimate (log intensity, higher = more binding, comparable within an allelic series)	11 upbm affinity estimate (log intensity, higher = more binding, comparable within an allelic series)	12.9 upbm affinity estimate (log intensity, higher = more binding, comparable within an allelic series)	11.6 upbm affinity estimate (log intensity, higher = more binding, comparable within an allelic series)	12.2 upbm affinity estimate (log intensity, higher = more binding, comparable within an allelic series)	11.6 upbm affinity estimate (log intensity, higher = more binding, comparable within an allelic series)	9.54 upbm affinity estimate (log intensity, higher = more binding, comparable within an allelic series)	11.2 upbm affinity estimate (log intensity, higher = more binding, comparable within an allelic series)	11.2 upbm affinity estimate (log intensity, higher = more binding, comparable within an allelic series)	9.03 upbm affinity estimate (log intensity, higher = more binding, comparable within an allelic series)	11 upbm affinity estimate (log intensity, higher = more binding, comparable within an allelic series)	10.4 upbm affinity estimate (log intensity, higher = more binding, comparable within an allelic series)	10.5 upbm affinity estimate (log intensity, higher = more binding, comparable within an allelic series)	7.71 upbm affinity estimate (log intensity, higher = more binding, comparable within an allelic series)	12.9 upbm affinity estimate (log intensity, higher = more binding, comparable within an allelic series)	7.7 upbm affinity estimate (log intensity, higher = more binding, comparable within an allelic series)	12.2 upbm affinity estimate (log intensity, higher = more binding, comparable within an allelic series)	13.3 upbm affinity estimate (log intensity, higher = more binding, comparable within an allelic series)
GCCAATTA	13.5 upbm affinity estimate (log intensity, higher = more binding, comparable within an allelic series)	12.5 upbm affinity estimate (log intensity, higher = more binding, comparable within an allelic series)	14 upbm affinity estimate (log intensity, higher = more binding, comparable within an allelic series)	11.2 upbm affinity estimate (log intensity, higher = more binding, comparable within an allelic series)	13.6 upbm affinity estimate (log intensity, higher = more binding, comparable within an allelic series)	13.3 upbm affinity estimate (log intensity, higher = more binding, comparable within an allelic series)	13 upbm affinity estimate (log intensity, higher = more binding, comparable within an allelic series)	11.9 upbm affinity estimate (log intensity, higher = more binding, comparable within an allelic series)	9.95 upbm affinity estimate (log intensity, higher = more binding, comparable within an allelic series)	11.7 upbm affinity estimate (log intensity, higher = more binding, comparable within an allelic series)	11.6 upbm affinity estimate (log intensity, higher = more binding, comparable within an allelic series)	10.3 upbm affinity estimate (log intensity, higher = more binding, comparable within an allelic series)	11.9 upbm affinity estimate (log intensity, higher = more binding, comparable within an allelic series)	10.9 upbm affinity estimate (log intensity, higher = more binding, comparable within an allelic series)	12.1 upbm affinity estimate (log intensity, higher = more binding, comparable within an allelic series)	7.64 upbm affinity estimate (log intensity, higher = more binding, comparable within an allelic series)	13.6 upbm affinity estimate (log intensity, higher = more binding, comparable within an allelic series)	7.99 upbm affinity estimate (log intensity, higher = more binding, comparable within an allelic series)	12.6 upbm affinity estimate (log intensity, higher = more binding, comparable within an allelic series)	13.3 upbm affinity estimate (log intensity, higher = more binding, comparable within an allelic series)
AATTAAGG	11.4 upbm affinity estimate (log intensity, higher = more binding, comparable within an allelic series)	11.7 upbm affinity estimate (log intensity, higher = more binding, comparable within an allelic series)	13.6 upbm affinity estimate (log intensity, higher = more binding, comparable within an allelic series)		12.8 upbm affinity estimate (log intensity, higher = more binding, comparable within an allelic series)	11.4 upbm affinity estimate (log intensity, higher = more binding, comparable within an allelic series)			9.49 upbm affinity estimate (log intensity, higher = more binding, comparable within an allelic series)		11 upbm affinity estimate (log intensity, higher = more binding, comparable within an allelic series)	8.76 upbm affinity estimate (log intensity, higher = more binding, comparable within an allelic series)	10.8 upbm affinity estimate (log intensity, higher = more binding, comparable within an allelic series)	10.4 upbm affinity estimate (log intensity, higher = more binding, comparable within an allelic series)	10.3 upbm affinity estimate (log intensity, higher = more binding, comparable within an allelic series)	7.57 upbm affinity estimate (log intensity, higher = more binding, comparable within an allelic series)		7.55 upbm affinity estimate (log intensity, higher = more binding, comparable within an allelic series)		
GGAGCGCA	6.3 upbm affinity estimate (log intensity, higher = more binding, comparable within an allelic series)	7.21 upbm affinity estimate (log intensity, higher = more binding, comparable within an allelic series)				6.37 upbm affinity estimate (log intensity, higher = more binding, comparable within an allelic series)			7.1 upbm affinity estimate (log intensity, higher = more binding, comparable within an allelic series)			6.4 upbm affinity estimate (log intensity, higher = more binding, comparable within an allelic series)			6.31 upbm affinity estimate (log intensity, higher = more binding, comparable within an allelic series)			6.34 upbm affinity estimate (log intensity, higher = more binding, comparable within an allelic series)		
GAGGGGGC	6.47 upbm affinity estimate (log intensity, higher = more binding, comparable within an allelic series)					6.37 upbm affinity estimate (log intensity, higher = more binding, comparable within an allelic series)						6.41 upbm affinity estimate (log intensity, higher = more binding, comparable within an allelic series)			6.44 upbm affinity estimate (log intensity, higher = more binding, comparable within an allelic series)			6.41 upbm affinity estimate (log intensity, higher = more binding, comparable within an allelic series)		
GACAATTA	11.7 upbm affinity estimate (log intensity, higher = more binding, comparable within an allelic series)	11.6 upbm affinity estimate (log intensity, higher = more binding, comparable within an allelic series)		11 upbm affinity estimate (log intensity, higher = more binding, comparable within an allelic series)		12 upbm affinity estimate (log intensity, higher = more binding, comparable within an allelic series)	12.7 upbm affinity estimate (log intensity, higher = more binding, comparable within an allelic series)		9.21 upbm affinity estimate (log intensity, higher = more binding, comparable within an allelic series)			8.59 upbm affinity estimate (log intensity, higher = more binding, comparable within an allelic series)	10.8 upbm affinity estimate (log intensity, higher = more binding, comparable within an allelic series)		10.4 upbm affinity estimate (log intensity, higher = more binding, comparable within an allelic series)		13.4 upbm affinity estimate (log intensity, higher = more binding, comparable within an allelic series)	7.41 upbm affinity estimate (log intensity, higher = more binding, comparable within an allelic series)		13.2 upbm affinity estimate (log intensity, higher = more binding, comparable within an allelic series)
